Test in all cases: NCI-60 one-dose screen, 48 h (100 = growth as untreated, 0 = no growth, -100 = all killed)
What all share (details): 10 µM unless noted

The test system of experiment [1] is NCI-H23 lung.
Experiment [2] relates to NCI-H226 lung.
Experiment [3] concerns NCI-H322M lung.
For experiment [4], the system named is HOP-62 NSCLC.
The test system of experiment [5] is NCI-H460 lung.
For experiment [6], the system named is HOP-92 NSCLC.
Experiment [7] relates to NCI-H522 lung.
In experiment [8] the test system is A549/ATCC NSCLC.
Experiment [9] has as its system 786-0 renal.
Experiment [10] deals with COLO 205 colon.
Experiment [11] concerns DU-145 prostate.
The test system of experiment [12] is K-562 leukemia.
Experiment [13] deals with MALME-3M melanoma.
Experiment [14] deals with MDA-MB-231 breast.
Experiment [15] deals with RXF 393 renal.
The subject of experiment [16] is SF-268 CNS.
Experiment [17] relates to SF-295 CNS.
Experiment [18] concerns SF-539 CNS.
Experiment [19] concerns UACC-257 melanoma.
Experiment [20] has as its system M14 melanoma.

Compounds without any hit were thinned out: in the full panel of roughly 83,000, 20% have a hit.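 The test compound was applied at a single concentration to cells in 96-well plates for 48 hours, and percent growth was recorded.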 A number with no mark means an inactive call. Calls of active or inactive are those of the source. The calls were made as follows: active = growth percent below 10; inactive = the rest.

With `CCCSc1nc2ccc(C)cc2cc1/C=[N+](\[O-])c1ccccc1`, the growth in experiment [1] is 42.1%; in experiment [2], 70.8%; in [3] it was 90.9%; in experiment [4] it was 25.5%; in [5], 96.7%; in [6], 19.2%. Further, the growth in [7] is 72.8%; in experiment [8], 95.4%; in experiment [9] it was 34.6%; in experiment [10], 101%; in [11] it was 42%; in experiment [12] it was 40.4%. The growth was 46.2% in [13]; 51.1% in experiment [14]; 69.4% in experiment [15]; 45.5% in experiment [16]; 98.8% in experiment [17]; 1.38% (active) in experiment [18]. The growth in experiment [19] is 63.3%; in experiment [20], 6.91% (active).
As to `COc1ccc(OC)c(/C=C/C(=O)N/N=C/c2ccccc2)c1`, the growth in experiment [1] is 65.1%; in experiment [2], 86.6%; in experiment [3], 79.6%; in experiment [4] it was 67.3%; in [5] it was 13.5%; in experiment [6] it was 76.6%. The growth in [7] is -15.3% (active); in experiment [8], 48.4%; in experiment [9] it was 54.3%; in [10], 42.8%; in [11], 72.5%; in experiment [12], 21.2%. The growth in [13] is 59%; in experiment [14] it was 71.8%; in experiment [15], 45.4%; in experiment [16], 60.7%; in experiment [17], 48.5%; in experiment [18], 51.8%. The growth in [19] was 51.3%; in experiment [20] it was 27.8%.
As to `Cc1ncc(C(=O)Nc2ccc(CN3CCN(C)CC3)c(C(F)(F)F)c2)cc1C#Cc1ccc(N)nc1`, the growth in [1] was 3.94% (active); in [2], -3.96% (active); in experiment [3], 20.1%; in experiment [4] it was 18.7%; in experiment [5] it was -60.3% (active); in experiment [6], -15.9% (active). Further, the growth was -8.12% (active) in [7]; 11.3% in experiment [8]; -48.8% (active) in experiment [9]; 5.35% (active) in experiment [10]; 18.1% in [11]; 5.34% (active) in [12]. Besides, the growth in [13] is -88.9% (active); in [14], -64.3% (active); in [15], -60.2% (active); in experiment [16], -11.9% (active); in experiment [17], 18.5%; in experiment [18], -39.3% (active). The growth is 0.961% (active) in [19] and -56.8% (active) in [20].
`C#Cc1cccc(NC(=O)Nc2ccccc2NC(=O)CCl)c1`: the growth in [1] is -52.2% [8.25 µM] (active); in experiment [2], -56.2% [8.25 µM] (active); in experiment [3] it was 91% [8.25 µM]; in experiment [4], -34.8% [8.25 µM] (active); in [5], -24.4% [8.25 µM] (active); in [6] it was -30.6% [8.25 µM] (active). The growth in experiment [7] was -58.6% [8.25 µM] (active); in [8], 10% [8.25 µM]; in [9], -63.2% [8.25 µM] (active); in experiment [10], -49.3% [8.25 µM] (active); in [11], 6.7% [8.25 µM] (active); in [12], 9.69% [8.25 µM] (active). Also, the growth in experiment [13] was -19.1% [8.25 µM] (active); in experiment [14] it was -71.7% [8.25 µM] (active); in experiment [15], -81.1% [8.25 µM] (active); in experiment [16], -17.4% [8.25 µM] (active); in [17], 38.7% [8.25 µM]; in experiment [18] it was -70.8% [8.25 µM] (active). Moreover, the growth in experiment [19] is -12.6% [8.25 µM] (active); in [20], -22.2% [8.25 µM] (active).
Regarding `CC([C@H]1CCC2C3CCC4C(=O)C(NC=O)=CC[C@]4(C)C3CC[C@@]21C)N(C)C` (stereo not given in full), the growth was 44.2% in [1]; 88.5% in experiment [2]; 30.4% in experiment [3]; 74.2% in experiment [4]; -4.84% (active) in experiment [5]; 41.7% in experiment [6]. In addition, the growth in experiment [7] is 96.1%; in experiment [8] it was 45%; in experiment [9], 46.1%; in [10], -80.1% (active); in experiment [11] it was 59.5%; in experiment [12] it was 15%. In addition, the growth in experiment [13] was -2.06% (active); in experiment [14], 11.2%; in experiment [15], -53.3% (active); in experiment [16], -3.89% (active); in experiment [17], 36.6%; in [18], -45.6% (active). Further, the growth in [19] was -20.9% (active); in experiment [20], -33% (active).
For `CCc1nnc(NC(=O)c2nnn(-c3ccccc3)c2-c2ccco2)s1`, the growth was 91.7% in experiment [1]; 90.9% in experiment [2]; 94.2% in [3]; 92.9% in [4]; 83.7% in [5]; 91.3% in experiment [6]. Besides, the growth in experiment [7] was 90.9%; in experiment [8], 96.9%; in experiment [9] it was 105%; in experiment [10], 109%; in experiment [11], 101%; in experiment [12], 71.8%. The growth is 98.9% in experiment [13]; 92.9% in [14]; 100% in [15]; 107% in [16]; 87.2% in experiment [17]; 99.7% in experiment [18]. Also, the growth in experiment [19] was 102%; in [20], 98.4%.
Turning to `N#Cc1c(-c2ccccc2)nc(SCC(=O)Nc2nc(-c3ccc(Cl)cc3)cs2)[nH]c1=O`, the growth in experiment [1] was 84.1%; in experiment [2], 95.9%; in experiment [3], 97.9%; in [4], 90.2%; in [5] it was 106%; in experiment [6] it was 80.7%. For the same molecule, the growth is 77.6% in experiment [7]; 94.6% in [8]; 96.2% in experiment [9]; 106% in experiment [10]; 113% in [11]; 94.2% in [12]. In addition, the growth was 129% in experiment [13]; 120% in experiment [14]; 110% in [15]; 103% in experiment [16]; 98.2% in experiment [17]; 100% in experiment [18]. The growth in experiment [19] was 97.4%; in [20], 93.7%.

(Values after PubChem BioAssay (NCI).)
